PubChem BioAssay (EPA / NIEHS)
Records with an inconclusive call do not appear. Calls of active or inactive are those of the source. Rule for the calls: active = hit-call score of the fitted dose curve at least 0.9, where 1 is the maximum; inconclusive = response in the unintended direction; inactive = score below 0.9.

Experiments:
[1] = target: human Adrenergic, Alpha 2A Receptor (Adra2A), ADRA2A (gene 150) (UniProt P08913); assay: NVS_GPCR_hAdra2A: NovaScreen (NVS) G Protein-Coupled Receptor Assay for human Adrenergic, Alpha 2A Receptor (Adra2A) (AID 2283257)
Summary of the method: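 Displacement of a specific radioligand from HT29 membrane protein was counted by filter scintillation after 1 h. Compounds were screened in duplicate at 25 uM, and actives were retested in concentration series. Fitting was positive-direction against DMSO.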

[2] = target: Type-1 angiotensin II receptor (Homo sapiens) (UniProt P30556); assay: NVS_GPCR_hAT1: NovaScreen (NVS) G Protein-Coupled Receptor Assay for human Angiotensin II receptor type 1 (AT1) (AID 2283263)
Summary of the method: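 Hits from a 25 uM duplicate screen (threshold e.g. 30% inhibition) were run in concentration-response with 50 uM top concentration. Displacement of specific radioligand from KAN-TS membrane preparations measured after 3 h by filter scintillation, DMSO as baseline.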

[3] = target: human Dopamine Receptor D2 (DRD2), DRD2 (gene 1813) (UniProt P14416); assay: NVS_GPCR_hDRD2s: NovaScreen (NVS) G Protein-Coupled Receptor Assay for human Dopamine Receptor D2 (DRD2) (AID 2283266)
Summary of the method: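 Test compound (25 uM, duplicate in the primary screen; concentration series at follow-up) competed with radioligand for human DRD2 in CHO-derived membrane protein. Filter-based scintillation counting was done 1.5 hours after dosing, with loss of signal analysed against DMSO.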

[4] = target: D(1A) dopamine receptor (Homo sapiens) (UniProt P21728); assay: NVS_GPCR_hDRD1: NovaScreen (NVS) G Protein-Coupled Receptor Assay for human Dopamine Receptor D1 (DRD1) (AID 2283269)
Summary of the method: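 Radioligand displacement binding on membranes/protein extracted from HEK293 expressing human D1, cell-free; read 1 h after dosing by filter-based scintillation counting. Primary screen in duplicate at 25 uM, actives followed up in concentration series; signal loss versus DMSO baseline.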

[5] = target: human Leukotriene B4 Receptor 1 (LTB4-BLT1), LTB4R (gene 1241) (UniProt Q15722); assay: NVS_GPCR_hLTB4_BLT1: NovaScreen (NVS) G Protein-Coupled Receptor Assay for human Leukotriene B4 Receptor 1 (LTB4-BLT1) (AID 2283271)
Summary of the method: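 Cell-free human neutrophil receptor preparation, 1 h exposure, radioligand binding read by filter scintillation counting. Single 25 uM duplicate screen, then concentration series topping at 50 uM; binding loss scored against DMSO baseline.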

[6] = target: Muscarinic acetylcholine receptor M5 (Homo sapiens) (UniProt P08912); assay: NVS_GPCR_hM5: NovaScreen (NVS) G Protein-Coupled Receptor Assay for human Muscarinic, M5 Receptor (AID 2283275)
Summary of the method: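 Chemicals passing a primary duplicate screen at 25 uM were run as singleton concentration series, maximum 50 uM. Displacement of a specific radioligand from CHO-extracted receptor was read by filter scintillation after 1 h, relative to DMSO.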

[7] = target: human Adenosine A2a Receptor (AdoRA2a), ADORA2A (gene 135) (UniProt P29274); assay: NVS_GPCR_hAdoRA2a: NovaScreen (NVS) G Protein-Coupled Receptor Assay for human Adenosine A2a Receptor (AdoRA2a) (AID 2283256)
Summary of the method: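 HEK293-derived receptor preparation, radioligand displacement, 1.5 h, filtration + scintillation read. Loss of bound signal scored vs DMSO. Single-point 25 uM in duplicate first, then concentration-response for actives.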

[8] = target: human Endothelin Receptor Type B (ETB), EDNRB (gene 1910) (UniProt P24530); assay: NVS_GPCR_hETB: NovaScreen (NVS) G Protein-Coupled Receptor Assay for human Endothelin Receptor Type B (ETB) (AID 2283267)
Summary of the method: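 Filter-based scintillation readout of radioligand displacement, 4 h, using membranes from human astrocytoma cells. Actives from a 25 uM duplicate screen were retested in concentration-response (top 50 uM) relative to DMSO baseline.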

[9] = target: human Adrenergic, Beta 3 Receptor (Adrb3), ADRB3 (gene 155) (UniProt P13945); assay: NVS_GPCR_hAdrb3: NovaScreen (NVS) G Protein-Coupled Receptor Assay for human Adrenergic, Beta 3 Receptor (Adrb3) (AID 2283262)
Summary of the method: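 A cell-free filter binding assay read by scintillation counting, with displacement of a specific radioligand measured after 1 hour. The receptor source was SK-N-MC extracts (cells pretreated with isoproterenol and 8-bromo-cAMP). Compounds were first tested at 25 uM in duplicate and then in concentration series.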

[10] = target: human Endothelin Receptor Type A (ETA), EDNRA (gene 1909) (UniProt P25101); assay: NVS_GPCR_hETA: NovaScreen (NVS) G Protein-Coupled Receptor Assay for human Endothelin Receptor Type A (ETA) (AID 2283265)
Summary of the method: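 Binding of radioligand to membrane protein extracted from SH-SY5Y cells was read by filtration and scintillation after 3 h. Compounds were screened at 25 uM in duplicate, with hits followed up in singleton concentration series to 50 uM.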

[11] = target: Muscarinic acetylcholine receptor M3 (Homo sapiens) (UniProt P20309); assay: NVS_GPCR_hM3: NovaScreen (NVS) G Protein-Coupled Receptor Assay for human Muscarinic, M3 Receptor (AID 2283272)
Summary of the method: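 Radioligand displacement binding on human M3 receptor in CHO-derived membranes, 1 h incubation, filter-based scintillation counting. Primary screen in duplicate at 25 uM; actives followed up in concentration series; loss of signal versus DMSO.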

[12] = target: human Adrenergic, Beta 1 Receptor (Adrb1), ADRB1 (gene 153) (UniProt P08588); assay: NVS_GPCR_hAdrb1: NovaScreen (NVS) G Protein-Coupled Receptor Assay for human Adrenergic, Beta 1 Receptor (Adrb1) (AID 2283258)
Summary of the method: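 Membranes/protein extracted from human neuroepithelioma cells, radioligand competition binding read by filtration and scintillation 2 h post-dose. Single 25 uM duplicate screen, then concentration-response follow-up; DMSO as negative control.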

[13] = target: Beta-2 adrenergic receptor (Homo sapiens) (UniProt P07550); assay: NVS_GPCR_hAdrb2: NovaScreen (NVS) G Protein-Coupled Receptor Assay for human Adrenergic, Beta 2 Receptor (Adrb2) (AID 2283261)
Summary of the method: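 Compounds screened in duplicate at 25 uM, then actives in concentration series. Human beta-2 receptor from CHO material, cell-free; radioligand displacement after 1 h measured by filtration and scintillation against DMSO baseline.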

[14] = target: human Dopamine Receptor D4.4 (DRD4.4), DRD4 (gene 1815) (UniProt P21917); assay: NVS_GPCR_hDRD4.4: NovaScreen (NVS) G Protein-Coupled Receptor Assay for human Dopamine Receptor D4.4 (DRD4.4) (AID 2283264)
Summary of the method: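 Filter-binding assay with a tritiated or iodinated ligand, cell-free receptor prepared from CHO, 1 hour. Loss of bound radioactivity versus DMSO; single 25 uM duplicate screen, then concentration-response for actives.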

[15] = target: human Histamine 1 Receptor (H1), HRH1 (gene 3269) (UniProt P35367); assay: NVS_GPCR_hH1: NovaScreen (NVS) G Protein-Coupled Receptor Assay for human Histamine 1 Receptor (H1) (AID 2283268)
Summary of the method: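 Filter-based scintillation detection of radioligand binding to human H1, 1 h incubation; chemicals screened in duplicate at 25 uM, then concentration-response; signal loss relative to DMSO taken as activity.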

[16] = target: Muscarinic acetylcholine receptor M1 (Homo sapiens) (UniProt P11229); assay: NVS_GPCR_hM1: NovaScreen (NVS) G Protein-Coupled Receptor Assay for human Muscarinic, M1 Receptor (AID 2283270)
Summary of the method: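 Actives from a duplicate 25 uM single-point screen were retested in concentration series. Binding measured as displacement of a radioligand from CHO-derived receptor preparation, 1 h incubation, filtration and scintillation counting, analysed as signal loss against DMSO.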

[17] = target: Muscarinic acetylcholine receptor M2 (Homo sapiens) (UniProt P08172); assay: NVS_GPCR_hM2: NovaScreen (NVS) G Protein-Coupled Receptor Assay for human Muscarinic, M2 Receptor (AID 2283273)
Summary of the method: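 CHO-expressed human M2 receptor preparation, competitive displacement of a radioligand read by filter-based scintillation counting after 1 h. Single 25 uM duplicate screen, then concentration-response follow-up of actives; DMSO baseline.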

[18] = target: human Muscarinic, M4 Receptor, CHRM4 (gene 1132) (UniProt P08173); assay: NVS_GPCR_hM4: NovaScreen (NVS) G Protein-Coupled Receptor Assay for human Muscarinic, M4 Receptor (AID 2283274)
Summary of the method: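 Filter-based scintillation counting of radioligand bound to CHO-expressed human M4 preparations after 1 h; loss of signal fitted versus DMSO. Initial duplicate testing at 25 uM, concentration-response follow-up for actives.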

[19] = target: Neuropeptide Y receptor type 2 (Homo sapiens) (UniProt P49146); assay: NVS_GPCR_hNPY2: NovaScreen (NVS) G Protein-Coupled Receptor Assay for human Neuropeptide Receptor Y2 (NPY2) (AID 2283277)
Summary of the method: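 Chemicals were first tested in duplicate at 25 uM, then actives in singleton concentration series to 50 uM. Tracer binding to SK-N-MC-derived protein measured cell-free after 1 h via filter scintillation; signal loss relative to DMSO.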

[20] = target: human Neuropeptide Receptor Y1 (NPY1), NPY1R (gene 4886) (UniProt P25929); assay: NVS_GPCR_hNPY1: NovaScreen (NVS) G Protein-Coupled Receptor Assay for human Neuropeptide Receptor Y1 (NPY1) (AID 2283276)
Summary of the method: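 Displacement of specific radioligand from NPY1 receptor of SK-N-MC origin, read by filtration and scintillation after 1 h. Compounds first tested at 25 uM in duplicate, then actives in concentration series; signal loss relative to DMSO.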

Measured: AC50

Chain of Type-1 angiotensin II receptor (Homo sapiens) (P30556 whole entry, looked up): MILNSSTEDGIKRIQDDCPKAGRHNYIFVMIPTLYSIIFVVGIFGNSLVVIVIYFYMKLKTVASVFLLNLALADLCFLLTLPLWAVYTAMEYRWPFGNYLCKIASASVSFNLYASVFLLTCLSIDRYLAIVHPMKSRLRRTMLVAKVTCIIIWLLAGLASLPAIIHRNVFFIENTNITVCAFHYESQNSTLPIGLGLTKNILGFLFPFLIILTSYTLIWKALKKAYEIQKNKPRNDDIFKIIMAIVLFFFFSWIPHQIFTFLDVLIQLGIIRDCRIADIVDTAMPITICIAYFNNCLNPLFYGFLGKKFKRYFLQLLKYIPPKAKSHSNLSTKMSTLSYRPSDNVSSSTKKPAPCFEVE
Chain of human Dopamine Receptor D2 (DRD2), DRD2 (gene 1813) (P14416 whole entry, looked up): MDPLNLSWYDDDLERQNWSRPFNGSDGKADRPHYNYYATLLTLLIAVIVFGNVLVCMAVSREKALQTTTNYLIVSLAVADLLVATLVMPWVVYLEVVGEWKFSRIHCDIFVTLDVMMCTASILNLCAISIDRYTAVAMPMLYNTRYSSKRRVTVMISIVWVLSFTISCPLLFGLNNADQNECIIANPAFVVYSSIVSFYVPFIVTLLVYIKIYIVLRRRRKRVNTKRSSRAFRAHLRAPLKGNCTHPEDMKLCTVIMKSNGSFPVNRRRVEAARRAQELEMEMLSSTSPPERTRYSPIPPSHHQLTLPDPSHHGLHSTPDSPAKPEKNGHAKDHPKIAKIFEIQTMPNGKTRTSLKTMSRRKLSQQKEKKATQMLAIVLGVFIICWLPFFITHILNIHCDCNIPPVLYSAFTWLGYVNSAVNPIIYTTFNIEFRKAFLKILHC
Chain of human Histamine 1 Receptor (H1), HRH1 (gene 3269) (P35367 whole entry, looked up): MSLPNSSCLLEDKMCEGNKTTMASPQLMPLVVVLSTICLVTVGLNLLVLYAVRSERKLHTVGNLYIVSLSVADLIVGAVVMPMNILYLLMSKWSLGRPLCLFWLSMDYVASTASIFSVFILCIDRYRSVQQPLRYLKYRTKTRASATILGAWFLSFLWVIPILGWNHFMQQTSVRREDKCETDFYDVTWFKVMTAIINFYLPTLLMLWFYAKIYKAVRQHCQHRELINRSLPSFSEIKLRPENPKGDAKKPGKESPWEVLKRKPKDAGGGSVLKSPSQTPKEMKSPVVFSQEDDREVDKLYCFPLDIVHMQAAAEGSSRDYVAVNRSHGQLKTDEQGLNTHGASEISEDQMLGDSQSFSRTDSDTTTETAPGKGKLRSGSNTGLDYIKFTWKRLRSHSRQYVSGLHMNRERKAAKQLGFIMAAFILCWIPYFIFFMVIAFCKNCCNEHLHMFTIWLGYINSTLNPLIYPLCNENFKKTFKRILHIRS
Chain of Muscarinic acetylcholine receptor M5 (Homo sapiens) (P08912 whole entry, looked up): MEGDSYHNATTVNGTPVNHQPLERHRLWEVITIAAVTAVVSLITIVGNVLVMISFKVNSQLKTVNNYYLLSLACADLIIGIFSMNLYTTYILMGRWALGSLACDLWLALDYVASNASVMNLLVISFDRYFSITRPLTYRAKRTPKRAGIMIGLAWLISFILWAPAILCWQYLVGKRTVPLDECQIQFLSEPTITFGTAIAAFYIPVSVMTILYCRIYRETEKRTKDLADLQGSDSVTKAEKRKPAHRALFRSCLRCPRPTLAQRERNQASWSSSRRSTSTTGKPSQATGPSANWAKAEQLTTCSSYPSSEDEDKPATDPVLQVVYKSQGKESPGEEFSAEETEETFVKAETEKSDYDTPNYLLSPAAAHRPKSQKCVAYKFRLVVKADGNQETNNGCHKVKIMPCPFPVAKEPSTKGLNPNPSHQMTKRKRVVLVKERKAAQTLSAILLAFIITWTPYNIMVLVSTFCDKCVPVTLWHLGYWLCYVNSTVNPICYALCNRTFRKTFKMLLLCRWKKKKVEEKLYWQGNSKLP
Chain of human Adrenergic, Alpha 2A Receptor (Adra2A), ADRA2A (gene 150) (P08913 whole entry, looked up): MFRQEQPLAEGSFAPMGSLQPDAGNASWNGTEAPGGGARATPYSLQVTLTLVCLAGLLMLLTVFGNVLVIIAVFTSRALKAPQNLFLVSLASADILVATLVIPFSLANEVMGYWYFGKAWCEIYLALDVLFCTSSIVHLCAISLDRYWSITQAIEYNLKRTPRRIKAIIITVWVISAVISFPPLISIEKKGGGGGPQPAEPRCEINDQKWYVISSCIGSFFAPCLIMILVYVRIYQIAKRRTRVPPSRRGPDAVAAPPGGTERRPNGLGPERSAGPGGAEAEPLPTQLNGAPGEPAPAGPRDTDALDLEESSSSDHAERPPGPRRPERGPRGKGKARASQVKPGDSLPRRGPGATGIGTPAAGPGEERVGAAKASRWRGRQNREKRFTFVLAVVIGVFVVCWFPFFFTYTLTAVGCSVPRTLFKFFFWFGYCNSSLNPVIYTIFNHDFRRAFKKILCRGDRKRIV
Chain of human Muscarinic, M4 Receptor, CHRM4 (gene 1132) (P08173 whole entry, looked up): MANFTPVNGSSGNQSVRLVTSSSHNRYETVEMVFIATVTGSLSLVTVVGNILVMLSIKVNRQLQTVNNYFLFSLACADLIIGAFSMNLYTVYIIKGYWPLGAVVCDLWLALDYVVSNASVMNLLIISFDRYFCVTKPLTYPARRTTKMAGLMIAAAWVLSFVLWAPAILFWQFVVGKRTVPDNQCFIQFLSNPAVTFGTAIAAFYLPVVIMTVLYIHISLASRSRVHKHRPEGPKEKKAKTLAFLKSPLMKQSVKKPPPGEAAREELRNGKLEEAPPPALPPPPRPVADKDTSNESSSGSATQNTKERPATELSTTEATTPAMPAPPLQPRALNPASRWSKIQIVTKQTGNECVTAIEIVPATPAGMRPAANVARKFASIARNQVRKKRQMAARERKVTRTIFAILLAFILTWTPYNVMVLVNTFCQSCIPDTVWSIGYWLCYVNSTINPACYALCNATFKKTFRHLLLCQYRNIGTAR
Chain of human Adrenergic, Beta 3 Receptor (Adrb3), ADRB3 (gene 155) (P13945 whole entry, looked up): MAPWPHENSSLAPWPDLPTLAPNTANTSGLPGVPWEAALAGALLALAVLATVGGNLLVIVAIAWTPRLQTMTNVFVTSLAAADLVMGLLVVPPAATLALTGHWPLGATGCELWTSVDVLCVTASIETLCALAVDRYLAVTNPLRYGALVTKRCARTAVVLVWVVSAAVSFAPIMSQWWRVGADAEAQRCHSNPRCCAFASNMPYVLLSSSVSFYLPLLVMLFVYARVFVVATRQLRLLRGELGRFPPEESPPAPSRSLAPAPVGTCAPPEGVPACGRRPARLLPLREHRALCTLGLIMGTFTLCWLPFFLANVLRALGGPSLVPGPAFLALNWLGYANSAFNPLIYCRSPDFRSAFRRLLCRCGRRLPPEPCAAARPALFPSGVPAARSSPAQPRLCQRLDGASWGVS
Chain of Muscarinic acetylcholine receptor M1 (Homo sapiens) (P11229 whole entry, looked up): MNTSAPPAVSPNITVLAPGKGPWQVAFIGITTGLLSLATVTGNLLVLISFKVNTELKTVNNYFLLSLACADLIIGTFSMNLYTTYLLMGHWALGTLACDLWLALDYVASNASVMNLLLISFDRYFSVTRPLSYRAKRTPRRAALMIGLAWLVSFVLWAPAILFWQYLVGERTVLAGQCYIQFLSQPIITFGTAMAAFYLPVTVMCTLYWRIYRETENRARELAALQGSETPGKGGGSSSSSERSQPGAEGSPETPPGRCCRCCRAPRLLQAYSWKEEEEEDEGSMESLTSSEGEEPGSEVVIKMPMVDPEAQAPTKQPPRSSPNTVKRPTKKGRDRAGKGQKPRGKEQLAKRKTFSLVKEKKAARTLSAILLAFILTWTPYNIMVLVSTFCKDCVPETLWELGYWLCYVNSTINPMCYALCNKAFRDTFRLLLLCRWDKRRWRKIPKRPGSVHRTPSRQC
Chain of Muscarinic acetylcholine receptor M3 (Homo sapiens) (P20309 whole entry, looked up): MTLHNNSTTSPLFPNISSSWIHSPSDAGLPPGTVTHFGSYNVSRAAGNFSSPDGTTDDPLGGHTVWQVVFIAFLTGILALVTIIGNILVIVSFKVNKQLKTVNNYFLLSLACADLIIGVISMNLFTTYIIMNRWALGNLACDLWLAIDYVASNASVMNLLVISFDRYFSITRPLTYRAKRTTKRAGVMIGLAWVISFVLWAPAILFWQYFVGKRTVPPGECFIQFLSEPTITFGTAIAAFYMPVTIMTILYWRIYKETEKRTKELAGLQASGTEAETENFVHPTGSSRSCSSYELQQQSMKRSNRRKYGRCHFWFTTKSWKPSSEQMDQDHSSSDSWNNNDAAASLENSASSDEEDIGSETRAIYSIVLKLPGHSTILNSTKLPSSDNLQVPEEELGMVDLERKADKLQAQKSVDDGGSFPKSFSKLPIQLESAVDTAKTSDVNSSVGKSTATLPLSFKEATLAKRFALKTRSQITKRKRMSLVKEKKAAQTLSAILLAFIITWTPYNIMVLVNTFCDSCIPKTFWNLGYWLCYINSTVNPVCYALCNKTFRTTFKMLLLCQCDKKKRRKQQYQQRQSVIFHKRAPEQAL
Chain of D(1A) dopamine receptor (Homo sapiens) (P21728 whole entry, looked up): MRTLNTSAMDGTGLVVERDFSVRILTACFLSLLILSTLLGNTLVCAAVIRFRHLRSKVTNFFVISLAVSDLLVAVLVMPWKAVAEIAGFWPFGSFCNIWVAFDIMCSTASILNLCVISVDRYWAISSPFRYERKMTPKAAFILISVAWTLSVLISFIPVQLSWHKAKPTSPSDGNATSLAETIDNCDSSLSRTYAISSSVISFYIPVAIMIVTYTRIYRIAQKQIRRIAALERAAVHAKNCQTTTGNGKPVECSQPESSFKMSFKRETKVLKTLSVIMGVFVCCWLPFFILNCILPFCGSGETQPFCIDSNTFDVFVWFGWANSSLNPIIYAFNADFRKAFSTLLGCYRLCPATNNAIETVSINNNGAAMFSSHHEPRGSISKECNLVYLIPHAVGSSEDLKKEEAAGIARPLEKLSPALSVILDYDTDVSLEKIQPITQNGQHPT

CCN(Cc1cccnc1)C(=O)c1cccc(Cl)c1[C@]1(C)C(=O)N(Cc2ccc(OC)cc2OC)c2ccc(Cl)cc21
inactive: [1]
active: [2] 3.69 µM | [3] 1.91 µM | [4] 2.53 µM | [5] 1.49 µM | [6] 4.06 µM

O=C(Nc1ccc(Cl)cc1)Nc1ccc(Cl)c(Cl)c1
inactive: [3]

CC(C)(O)c1ccc(CNC(=O)c2cccnc2Oc2ccc3nonc3c2)cc1
inactive: [7]

O=C1CCC(C2CCCCC2)CC1
inactive: [2] | [3]

CC1(C)NC(=O)N(c2ccc([N+](=O)[O-])c(C(F)(F)F)c2)C1=O
inactive: [4]

CCCCCc1ccc(N)cc1
inactive: [8]

COc1cccc([C@H](O)C2CCN(CCc3ccc(F)cc3)CC2)c1OC
inactive: [9] | [10] | [11] | [6]

CCCCCCCCOc1ccc(C(=O)c2ccccc2)c(O)c1
inactive: [12]

Cc1cc2c(cc1C(F)(F)F)N(C(=O)Nc1ccc(Oc3cccnc3C)nc1)CC2
active: [3] 0.0486 µM

CN(C)C(=O)C1(N2CCCCC2)CCN(CC[C@@]2(c3ccc(Cl)c(Cl)c3)CN(C(=O)c3ccccc3)CCO2)CC1
active: [1] 35.6 µM | [12] 20.7 µM | [13] 25.9 µM | [9] 23.6 µM | [2] 15.7 µM | [14] 12.2 µM | [3] 1.59 µM | [15] 20.3 µM | [4] 23.6 µM | [16] 11.7 µM | [11] 9.78 µM | [17] 6.82 µM | [18] 6.99 µM | [6] 6.44 µM | [19] 8.65 µM

Clc1cc(Cl)c2c(c1)N=C1CCCCCN1C2
inactive: [9]
active: [1] 2.99 µM | [15] 4.5 µM | [16] 2.74 µM | [11] 2.09 µM | [17] 1.17 µM | [18] 1.71 µM | [6] 2.01 µM

CCN(CC)C(=O)c1cc(S(=O)(=O)Cc2ccccc2)c(N2CCC(c3ccccc3)CC2)cc1N(CC)CCN(C)C
active: [13] 16.5 µM | [14] 16.3 µM | [3] 1.05 µM | [4] 5.59 µM | [16] 8.82 µM | [11] 7.89 µM | [18] 9.84 µM | [6] 6.24 µM | [20] 14.6 µM
inactive: [9] | [15]
